Screening results: PubChem, National Center for Advancing Translational Sciences (NCATS)
G9a block – qHTS Assay for Inhibitors of Histone Lysine Methyltransferase G9a; Histone-lysine N-methyltransferase EHMT2 (Homo sapiens), Q96KQ7; G9a H3K9 monomethylation, AlphaScreen, 2 h; AID 504332, 2011; Potency, µM (titrated, usually from 102 µM), without a hit: at the top dose activity, negative = inhibition, usual class: inhibitors; 350,000 compounds, 8.8% hits; also: % is scaled to controls: 0 for no effect and ±100 for the full control effect; nearly all actives have a fitted effect of over 75% in size
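Quantitative HTS format: methyltransferase activity on a biotin-tagged H3K9 peptide is measured by AlphaScreen, using a rabbit anti-monomethyl-H3K9 antibody with streptavidin donor and anti-IgG acceptor beads. Final levels are 20 nM enzyme, 500 nM peptide, 20 uM SAM; 2 h RT.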
GLS inhibitor – qHTS for Inhibitors of Glutaminase (GLS). GLS enzymatic activity, qHTS titration. Potency, µM (highest dose often 45.5 µM), for inactives: top-dose activity change, negative = inhibition, usual class: inhibitors. 410,000 compounds, 0.21% hits. AID 624170, 2012; also: % is scaled to controls: 0 for no effect and ±100 for the full control effect
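Two-point fluorescence kinetic (t0, 30 min RT) for hKGA; glutamate detected via glutamate oxidase–HRP–Amplex Red. Substrate: 1 mM L-glutamine solution; buffer 45 mM KH2PO4, pH 8.2.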
BAZ2B inh – qHTS Assay for Inhibitors of BAZ2B; AlphaScreen BAZ2B-H3K14Ac peptide displacement; Potency, µM (highest dose often 114 µM), for inactives: at the highest dose activity change, negative = inhibition, hits mostly inhibitors; 360,000 compounds, 4.4% hits; Bromodomain adjacent to zinc finger domain protein 2B (Homo sapiens), Q9UIF8; AID 504333, 2011; also: % is scaled to controls: 0 for no effect and ±100 for the full control effect; nearly all actives have a fitted effect of over 60% in size
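AlphaScreen displacement of biotin-H3(5-23)K14Ac peptide (50 nM final) from BAZ2B (50 nM final) in PBS pH 7.4, 0.01% Tween-20; complex preformed 30 min RT, then compounds (top 110 uM) 30 min RT, beads 20 min dark.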
HP1b binding inh – HTS for Inhibitors of HP1-beta Chromodomain Interactions with Methylated Histone Tails. Chromobox protein homolog 1 (Homo sapiens), P83916. AlphaScreen HP1-beta / biotin-H3K9me3 peptide binding. Potency, µM (highest dose often 114 µM), for inactives: at the highest dose activity change, negative = inhibition, most hits filed as inhibitors. 390,000 compounds, 0.56% hits. AID 540317, 2011; also: nearly all actives have a fitted effect of over 70% in size
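Compound inhibition of the preformed complex between 50 nM HP1-beta and 50 nM biotinylated H3K9me3 peptide was read by AlphaScreen. Buffer was PBS pH 7.4 with 0.01% Tween-20. Incubations ran 30 min at room temperature, with 10 ug/mL donor/acceptor beads.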
JMJD2A Tudor – qHTS Assay for Inhibitors of JMJD2A-Tudor Domain; Potency, µM (titrated, usually from 114 µM), for the others: at the highest dose activity change, negative = inhibition, actives largely listed as inhibitors; Lysine-specific demethylase 4A (Homo sapiens), O75164; AlphaScreen JMJD2A-Tudor / H3K4me3 peptide binding; 390,000 compounds, 4.4% hits; also: % is scaled to controls: 0 for no effect and ±100 for the full control effect; nearly all actives have a fitted effect of over 50% in size
Target sequence (O75164 whole entry, looked up, the tested form may be a part): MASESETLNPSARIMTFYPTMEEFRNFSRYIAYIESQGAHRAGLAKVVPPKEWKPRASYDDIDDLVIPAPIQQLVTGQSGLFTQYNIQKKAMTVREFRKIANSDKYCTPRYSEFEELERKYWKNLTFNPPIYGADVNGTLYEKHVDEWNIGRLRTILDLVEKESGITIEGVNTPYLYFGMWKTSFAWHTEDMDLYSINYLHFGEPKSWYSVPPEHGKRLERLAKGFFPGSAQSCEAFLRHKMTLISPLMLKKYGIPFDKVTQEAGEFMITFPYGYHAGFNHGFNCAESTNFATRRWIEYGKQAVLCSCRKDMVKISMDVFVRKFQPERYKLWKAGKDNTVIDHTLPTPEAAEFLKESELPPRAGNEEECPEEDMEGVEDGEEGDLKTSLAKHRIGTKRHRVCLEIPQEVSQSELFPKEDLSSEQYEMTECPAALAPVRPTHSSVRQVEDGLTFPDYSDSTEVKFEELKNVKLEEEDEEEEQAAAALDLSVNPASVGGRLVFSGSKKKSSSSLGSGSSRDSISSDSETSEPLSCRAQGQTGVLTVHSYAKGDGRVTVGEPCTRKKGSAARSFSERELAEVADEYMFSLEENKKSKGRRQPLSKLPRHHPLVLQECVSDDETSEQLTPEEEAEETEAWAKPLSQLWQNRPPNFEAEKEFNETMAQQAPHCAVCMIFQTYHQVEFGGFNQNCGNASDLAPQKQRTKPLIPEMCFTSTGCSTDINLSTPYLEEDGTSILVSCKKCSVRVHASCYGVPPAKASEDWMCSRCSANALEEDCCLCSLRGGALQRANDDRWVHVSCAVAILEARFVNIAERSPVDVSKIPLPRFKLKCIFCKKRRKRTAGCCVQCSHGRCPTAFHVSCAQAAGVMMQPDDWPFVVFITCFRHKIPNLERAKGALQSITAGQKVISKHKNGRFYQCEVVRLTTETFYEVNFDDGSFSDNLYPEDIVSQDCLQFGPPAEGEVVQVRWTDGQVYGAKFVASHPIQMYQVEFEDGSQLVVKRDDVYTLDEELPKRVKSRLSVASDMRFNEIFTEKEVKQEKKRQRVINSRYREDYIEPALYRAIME
* hit, by the source's call; ? = inconclusive; . = no result given; [ ] = another dose, or the depositor's remark. Compounds with a hit are over-represented: about 10% of the library has one in this group of screens. Calls follow the shape of the dose curve; as a rule, active = well fitted curve in the direction sought with a large enough effect; inconclusive = small, poorly fitted or top-dose-only effect, or another doubt; inactive = no such curve, though single readings can be large; an effect the other way counts as inactive or inconclusive. Potency is read from the fitted curve at half-maximal effect.

SMILES	G9a block	GLS inhibitor	BAZ2B inh	HP1b binding inh	JMJD2A Tudor
COc1cccc([C@@H]2CC=C(C(=O)O)[C@H](c3ccccc3F)N2S(=O)(=O)c2ccc(C)cc2)c1	13.7%[2.33 µM]	32.7%	79.4µM*	52.9%	-6.3%
CC(CNC(=O)c1cncc(O)c1)NC(=O)c1cncc(O)c1 (stereo not given)	44.7µM*	-5.8%	?	9.0%	50.1µM*
O=C1CCC(C(=O)N2CCCC(C(=O)c3ccc4ccccc4c3)C2)=NN1 (stereo not given)	?	-0.1%	-16.5%	43.6%	-17.4%
CCc1oc(C(=O)O)cc1CN(CC)CC	-27.3%[59 µM]	0.5%	-19.5%	-2.0%	31.6µM*
O=C(CSc1ccccc1)Nc1ccc2c(c1)OCCO2	79.4µM*	-8.8%	-5.2%	19.6%	-10.2%
C/C=C/c1ccc(OCCN2CCc3ccccc3C2)c(OC)c1	44.7µM*	13.2%	?	?	0.891µM*
CN(C)c1oc(-c2ccccc2Cl)nc1P(=O)(c1ccccc1)c1ccccc1	?	1.1%	?	-16.1%	56.2µM*
Cc1ccc(-n2ncc3c(NC4CCCCC4)ncnc32)cc1	0.1%[59 µM]	1.1%	5.8%	14.5%	-4.9%
C#CCOCCOCCOCCNc1nc(N2CCOCC2)nc(N2CCN(C(=O)[C@H](CCCN=C(N)N)n3cc(C(N)[C@@H](C)CC)nn3)CC2)n1 (stereo not given in full)	.	-0.4%	.	28.4%	-19.7%
COc1cccc(CN2CCCC(C(=O)Nc3ccc(-c4cscn4)cc3)C2)c1 (stereo not given)	.	10.2%	?	5.1%	-19.0%
CCN(CC)S(=O)(=O)c1ccc(N2CCCC2)c(NC(=O)CC(C)(C)C)c1	.	6.9%	18.5%	3.1%	-14.8%
O=c1[nH]c(CN2CCc3ccccc32)nc2scc(-c3cccs3)c12	17.8µM*	10.8%	-14.3%	4.7%	-28.0%
CCN(CC)CC(=O)NN(Cc1ccccc1)c1ccccc1	28.2µM*	-5.6%	79.4µM*	?	17.8µM*
N/C(=N\OC(=O)c1ccc(Br)o1)c1ccccn1	20µM*	1.5%	-35.2%	19.5%	-18.9%
C=CCn1c(-c2ccccc2)n[nH]c1=S	61.2%[59 µM]	?	46.3%	-11.9%	?
COc1ccc(CC(CC(=O)O)C(=O)Nc2ccc(Cl)c(Cl)c2)cc1 (stereo not given)	5.6%	-8.7%	2.7%	1.5%	8.91µM*
c1cncc(-c2csc(-c3cccnc3)n2)c1	-9.7%	2.4%	0.3%	33.9%	-4.6%
CCn1c(SCC(=O)NNC(=S)Nc2ccccc2)nnc1-c1ccc(Cl)cc1	20µM*	11.5%	1.1%	33.8%	-10.1%
CC(=O)NC1=C(Nc2ccc(N(C)C)cc2)C(=O)c2ccccc2C1=O	31.6µM*	15.1%	39.8µM*	?	?
Cc1ccccc1NC(=O)Nc1nc(C(N)C2CCCCC2)cs1 (stereo not given)	.	-0.4%	.	.	.
COC(=O)CCCC1=CC2=CC(=O)C(C)(OC(=O)c3cccs3)C(=O)C2=CN1Cc1ccccc1 (stereo not given)	-9.9%[59 µM]	-7.5%	-36.7%	5.6%	-31.2%
O=C1S/C(=C\c2ccc(O)c([N+](=O)[O-])c2)C(=O)N1c1ccccc1Cl	.	13.4%	35.5µM*	?	50.1µM*
O=C(CSc1nccn1Cc1ccc(F)cc1)NCc1ccco1	1.5%[59 µM]	0.8%	-6.1%	24.3%[57 µM]	-8.7%
COc1ccc(-n2c(-c3ccccc3)cc3c2CCCC3=O)cc1	12.6µM*	8.4%	11.2µM*	?	31.6µM*
O=c1[nH][nH]c(C(F)(F)F)c1C=Nc1cccc(Cl)c1	?	17.1%	-3.9%	23.1%	-19.1%
SMILES	G9a block	GLS inhibitor	BAZ2B inh	HP1b binding inh	JMJD2A Tudor
CCOc1ccccc1NC(=O)c1nn(-c2ccc(C)cc2)c(=O)n(C)c1=O	-1.7%[59 µM]	-12.9%	-5.9%	15.5%[57 µM]	-8.3%
CC(C)(C)NC(=O)C(=O)NNC(=O)c1cccc(F)c1	9.2%	4.2%	?	1.9%	10µM*
COc1cc2[nH]c(=S)nc(NCCc3ccc(C)cc3)c2cc1OC	4.7%	3.7%	-11.3%	12.7%	?
COc1cc(C2C3=C(COC3=O)OC(C)(C)Oc3cc4c(cc32)OCO4)cc(OC)c1OC (stereo not given)	.	-1.5%	.	40.0%	-7.6%
OCCn1c(-c2ccc(F)cc2)csc1=Nc1ccccc1	20µM*	-4.0%	25.1µM*	?	?
O=C(c1ccc(COc2ccc(Cl)cc2Cl)o1)N1CCCC1	.	15.4%	-13.3%	18.2%	-14.5%
COc1cccc(CNC(=O)CCc2c(C)nc3c(c2C)c(=O)n(C)c(=O)n3C)c1	-36.1%[59 µM]	0.2%	?	17.1%	-11.4%
Cc1ccc(Nc2nnc(SCC(=O)Nc3cccc(S(=O)(=O)NC4=NCCCCC4)c3)s2)cc1	-2.2%[2.33 µM]	12.7%	?	0.3%	-35.8%
CCOC(=O)CSc1nnc(-c2ccccc2)c(-c2ccccc2)n1	47.1%	19.8%	0.6%	32.2%	9.9%
O=C(Nc1cccc(-c2nc3ccccc3[nH]2)c1)c1c(F)cccc1F	1.3%[59 µM]	4.3%	-7.0%	31.9%	-25.8%
CCCn1nc(C(=O)NNC(=O)CSC(C)C(=O)Nc2cc(C)on2)c2ccccc2c1=O (stereo not given)	22.4µM*	12.6%	-9.3%	32.0%	-2.2%
C[C@H](CO)N1C[C@H](C)[C@@H](CN(C)Cc2ccc(C(=O)O)cc2)Oc2c(NS(=O)(=O)c3cn(C)cn3)cccc2C1=O	.	20.2%	.	23.0%	-25.9%
O=C(CSc1nnc(NC2CC2)s1)Nc1ccc(N2CCOCC2)cc1	10.7%[2.33 µM]	17.8%	1.6%	27.4%	-10.7%
O=C(O)C1CCCCC1C(=O)Nc1ccc2c(c1)OCCO2 (stereo not given)	2.51µM*	5.8%	-0.9%	16.5%	-15.4%
S=c1[nH]nc(-c2ccccn2)n1/N=C/c1cccc(Cl)c1	1.58µM*	-5.8%	28.2µM*	-14.0%	20µM*
CCN1CCN(C(=O)c2cc(COc3ccc(F)c(F)c3)on2)[C@@H](C)C1=O	.	-4.6%	.	.	.
COc1ccc(N2CCN(C(=S)NCCc3ccccc3)CC2)cc1	.	-4.6%	.	-23.1%	-15.3%[11.4 µM]
CCOC(=O)C1CCN(S(=O)(=O)c2ccc(CC)cc2)CC1	51.1%[59 µM]	?	60.1%	22.8%	39.8µM*
COc1cccc(-c2csc(N3CCN(C(=O)Nc4ccc(Cl)cc4)CC3)n2)c1	?	0.5%	-13.8%	12.9%	-18.4%
COc1cc2[nH]c(=S)nc(NCCc3ccc(S(N)(=O)=O)cc3)c2cc1OC	12.6µM*	-8.6%	-23.9%	116.0%	-15.2%
O=C(O)c1ccc(Nc2nc(-c3cc4ccccc4oc3=O)cs2)cc1O	39.8µM*	-4.3%	28.2µM*	31.6µM*	31.6µM*
CCOC(=O)COc1cc2c(C(=O)OCC)c(C)oc2cc1Br	11.6%	6.4%	19.5%	45.7%	25.2%
